Among the data in PubChem BioAssay (NCATS) are outcome, activity change, negative = inhibition and Potency values, retold here.

Test [1] in a line: AP1 Signaling Pathway (AID 357). Also: % is scaled to controls: 0 for no effect and ±100 for the full control effect. The gist of the method: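 ME-180 cells with beta-lactamase reporter under AP-1 response element, stimulated with EC50 EGF; compounds tested in titration series, 5 h at 37 °C. CCF4 substrate added 2.5 h at room temperature; 460/530 nm emission ratio gave %activity and AC50.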
Test [2] in a line: NFAT Signaling Pathway (AID 444).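 Also: carbachol stimulus at about its EC50 of 1 µM final; % is scaled to controls: 0 for no effect and ±100 for the full control effect.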 The following applies: Jurkat NFAT-bla M1, carbachol, beta-lactamase ratio, 5 h; at 17.2 µM (top of the series) unless noted. The gist of the method:
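Read-out: CCF4 FRET ratio (460 nm/530 nm) after 1 h RT dye loading, used for %activity and AC50 from titration series. Cells: Jurkat NFAT-β-lactamase/M1 line, treated with compound plus 1 uM carbachol for 5 h, 37 °C.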

Test [3] concerns the target Cytochrome P450 1A2 (Homo sapiens) (UniProt P05177). Put plainly: p450-cyp1a2 (AID 410; calls by dose curve; also: potency is read from the fitted curve at half-maximal effect;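 as to activity change, negative = inhibition: -100% = full effect of reference inhibitor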). The gist of the method: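 20nM CYP1A2, 100uM Luciferin-ME (=Km), 100mM KPO4; cpd 10 min RT; +NADPH regen, 60 min RT; stop/detect 20 min; luminescence. Normalized to furafylline 57 uM = full inhibition.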
Test [4] has as its target Lysosomal acid glucosylceramidase (Homo sapiens) (UniProt P04062). Put plainly: Glucocerebrosidase-p2 (AID 348; in the data active = potency below about 10 µM; also: potency is read from the fitted curve at half-maximal effect). The following applies: purified GBA, blue fluorogenic substrate, 40 min. The gist of the method:
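Normal human glucocerebrosidase (0.2 nM) with blue fluorogenic substrate (80 uM final) in citrate/phosphate pH 5.9 with 10mM sodium taurocholate, 0.01% tween-20; 40 min RT, NaOH/glycine stop; fluorescence Ex 365/Em 440; AC50 from a titration from 0.6 nM upwards.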

Test [5] can be described thus: Cell Viability - BJ (AID 421; calls by dose curve;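 also: potency is read from the fitted curve at half-maximal effect; cells exposed to compound for 40 hours at 37 °C before readout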). Conditions: BJ fibroblast viability, qHTS. Put shortly:
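Quantitative HTS: ATP depletion in BJ cells after 40 hr compound exposure in complete culture medium, detected with CellTiter-Glo; AC50 from standard Hill fits.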
Background: qHTS replaces the single test concentration by a dilution series.

Test [6] is described as follows: Cell Viability - Jurkat (AID 426;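 active = dose-dependent loss of cell ATP signal giving a full or clear fitted curve, ranked by lower potency value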; also: potency is read from the fitted curve at half-maximal effect). Conditions: qHTS. Put shortly: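 Luminescent ATP read-out (CellTiter-Glo, 20 min at room temperature) after 40 hr compound exposure at 37 °C of Jurkat E6-1 cells, 5000/well. Decreased ATP taken as cytotoxicity; AC50 from standard Hill equation.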
The nature of test [7]: Cell Viability - Hek293 (AID 427;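 active = compounds whose dose-response curve shows a full or clear partial loss of cell viability, called from curve shape rather than a numeric limit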;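 also: potency is read from the fitted curve at half-maximal effect; cells exposed to compound for 40 hours at 37 °C before reading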). Conditions: qHTS. The gist of the method: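 AC50 values derive from Hill-modelled concentration-response of ATP-based luminescence, normalized between DMSO-only and 100 uM tamoxifen controls. Cells were exposed in complete culture medium for 40 hr at 37 °C before detection.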
A short description of test [8]: Cell Viability - HepG2 (AID 433; calls by dose curve; also: potency is read from the fitted curve at half-maximal effect). Conditions: qHTS. Put shortly: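 HepG2 hepatocellular carcinoma cells (1500/well) were treated with compounds for 40 h at 37 °C in complete medium; intracellular ATP was read by CellTiter-Glo luminescence. Data were normalized to DMSO and 100 uM tamoxifen, and AC50 came from Hill fits.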
Test [9] is described as follows: Cell Viability - MRC5 (AID 434; calls by dose curve;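 also: potency is read from the fitted curve at half-maximal effect; potency reflects cytotoxicity seen as loss of intracellular ATP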). The following applies: MRC5 lung fibroblast viability, qHTS. The gist of the method:
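AC50 values come from Hill-equation fits of intracellular ATP loss, measured by CellTiter-Glo luminescence. Normal lung fibroblasts (MRC5) had 40 hr compound treatment at 37 C, normalized between DMSO and 100 uM tamoxifen.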

Test [10] in a line: Cell Viability - SK-N-SH (AID 435; calls by dose curve;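 also: potency is read from the fitted curve at half-maximal effect; compound exposure lasted 40 h at 37 °C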). Conditions: SK-N-SH neuroblastoma cell viability qHTS. Put shortly:
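SK-N-SH human neuroblastoma cells (1500/well) were exposed to compounds in complete medium for 40 h at 37 °C, and intracellular ATP was then measured by CellTiter-Glo luminescence. AC50 was taken from Hill fits, normalized to DMSO and 100 uM tamoxifen.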

Structures are written as SMILES. Several values for one entry are separate records, joined by “and”; a condition that tells them apart may be missing. Equal values may be shown once. Unmarked numbers belong to inactive results. Inconclusive results are not listed. Activity calls are given as the source filed them. Unless noted, calls follow the shape of the dose curve; as a rule, active = well fitted curve in either direction with a large enough effect (not every such curve was filed as active); inconclusive = small, poorly fitted or top-dose-only effect, or another doubt; inactive = flat fitted curve, though single readings scatter.

Chain of Cytochrome P450 1A2 (Homo sapiens) (P05177 whole entry, looked up): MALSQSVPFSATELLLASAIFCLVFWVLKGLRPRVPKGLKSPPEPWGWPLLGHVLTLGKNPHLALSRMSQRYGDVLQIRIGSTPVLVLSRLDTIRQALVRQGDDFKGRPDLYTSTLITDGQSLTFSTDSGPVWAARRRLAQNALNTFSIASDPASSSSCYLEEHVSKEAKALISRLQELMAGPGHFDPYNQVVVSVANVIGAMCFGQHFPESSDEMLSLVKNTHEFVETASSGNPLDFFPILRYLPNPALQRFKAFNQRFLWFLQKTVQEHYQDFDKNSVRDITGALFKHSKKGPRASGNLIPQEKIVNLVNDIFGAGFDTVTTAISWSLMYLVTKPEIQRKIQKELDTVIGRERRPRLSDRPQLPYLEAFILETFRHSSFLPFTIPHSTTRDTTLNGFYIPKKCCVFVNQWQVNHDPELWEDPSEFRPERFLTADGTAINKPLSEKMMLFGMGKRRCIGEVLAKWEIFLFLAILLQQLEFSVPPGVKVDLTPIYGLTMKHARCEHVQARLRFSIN
Chain of Lysosomal acid glucosylceramidase (Homo sapiens) (P04062 whole entry, looked up): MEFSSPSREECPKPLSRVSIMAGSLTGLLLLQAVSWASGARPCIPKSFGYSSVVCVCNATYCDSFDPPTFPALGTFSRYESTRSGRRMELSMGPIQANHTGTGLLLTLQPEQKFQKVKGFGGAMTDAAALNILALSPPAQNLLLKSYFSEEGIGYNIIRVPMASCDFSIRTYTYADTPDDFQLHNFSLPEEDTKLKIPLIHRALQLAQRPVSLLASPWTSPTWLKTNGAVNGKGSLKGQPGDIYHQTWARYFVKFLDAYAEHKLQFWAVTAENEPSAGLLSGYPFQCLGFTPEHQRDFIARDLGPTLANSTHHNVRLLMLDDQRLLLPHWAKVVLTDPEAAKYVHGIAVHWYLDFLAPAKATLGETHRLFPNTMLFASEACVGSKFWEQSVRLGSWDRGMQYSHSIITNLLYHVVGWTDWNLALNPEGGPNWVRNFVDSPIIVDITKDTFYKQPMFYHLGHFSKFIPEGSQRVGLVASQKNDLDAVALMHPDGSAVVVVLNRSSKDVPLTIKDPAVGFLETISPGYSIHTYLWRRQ

With `Cn1nnnc1SCC1=C(C(=O)O)N2C(=O)[C@@H](NC(=O)[C@H](O)c3ccccc3)[C@H]2SC1`, the outcome in test [1] was inactive. Moreover, the activity change, negative = inhibition in test [2] is 5.92%.
On to `O=C(O)Cc1cc(I)c(Oc2ccc(O)c(I)c2)c(I)c1`, for which, in test [1], the call was inactive. In addition, the Potency in [3] was 12.6 µM (active). Besides, the activity change, negative = inhibition in test [2] was -22.7%.
`O=C(O)Cc1nn(Cc2ccc(Br)cc2F)c(=O)c2ccccc12`: in test [3], the Potency is 31.6 µM (active).
For the compound `COc1cc(S(C)=O)ccc1-c1nc2ncccc2[nH]1` (centres undefined), the compound was called inactive in test [1]. The Potency in test [3] is 0.251 µM (active). Moreover, the activity change, negative = inhibition in [2] was 21.1%.
As for `N[C@H](CC(=O)O)C(=O)O`, the result in test [1] was inactive. The activity change, negative = inhibition in test [2] was 13.7% [at 38 µM].
On to `Cc1ncc(C[n+]2csc(CCO)c2C)c(N)n1`, for which the result in test [1] was inactive. In test [2], the activity change, negative = inhibition was -0.747%.
As to `CCCC(CCC)C(=O)OC1C[C@H]2CC[C@@H](C1)[N+]2(C)C` (some centres undefined), the call in test [1] was inactive. Further, in [2], the activity change, negative = inhibition is -90.3% (active).
As to `O=P(O)(O)OP(=O)(O)O`, the Potency in test [4] was above 11.4 µM. Further, the compound was classed as inactive in test [1]. For the same compound, the activity change, negative = inhibition in test [2] is 3.99% [at 7.69 µM].
As to `CC(=O)N=c1sc(S(N)(=O)=O)nn1C`, in test [1], the compound was called inactive. Further, the Potency entry in [3] is “inactive”. In [2], the activity change, negative = inhibition is 0.015% and 12.3%.
Turning to `Oc1ccc(/C=C/c2cc(O)cc(O)c2)cc1`, in test [1], the result was inactive. The Potency in [5] was above 92 µM; in test [6], above 92 µM; in test [7] it was 52.8 µM; in test [8], above 92 µM; in test [9], above 92 µM; in test [10], above 92 µM.
For the compound `Cc1cccc(C)c1NC(=O)C1CCCCN1C` (centres undefined), the outcome in test [1] was inactive. In addition, the activity change, negative = inhibition in test [2] is -26%.
On to `N[C@@H](Cc1cc(I)c(Oc2ccc(O)c(I)c2)c(I)c1)C(=O)O`, for which the call in [1] was inactive. Besides, the activity change, negative = inhibition in test [2] was 7.62%.
On to `CC(=O)[C@H]1CC[C@H]2[C@@H]3C=CC4=CC(=O)CC[C@@]4(C)[C@H]3CC[C@]12C`, for which, in test [1], the compound was called inactive. In test [3], the Potency result is “inactive”.
Turning to `CCSc1ccc2c(c1)N(CCCN1CCN(C)CC1)c1ccccc1S2`, in test [3], the Potency was 0.316 µM (active).
As to `Cc1cc(-c2ccc(N=Nc3ccc4c(S(=O)(=O)O)cc(S(=O)(=O)O)c(N)c4c3O)c(C)c2)ccc1N=Nc1ccc2c(S(=O)(=O)O)cc(S(=O)(=O)O)c(N)c2c1O`, in test [3], the Potency is 12.6 µM (active).
Regarding `CCCOc1cc(N)ccc1C(=O)OCCN(CC)CC`, in [1], the compound was called inactive. The Potency in test [3] is 12.6 µM (active).
`O=C(O)CCC(=O)c1ccc(-c2ccccc2)cc1`: the compound was called inactive in [1]. Besides, in test [3], the Potency is 12.6 µM (active). Moreover, the activity change, negative = inhibition in test [2] was -7.68%.
Turning to `CC1(C)S[C@@H]2[C@H](NC(=O)C3(N)CCCCC3)C(=O)N2[C@H]1C(=O)O`, the compound was classed as inactive in [1]. Besides, the activity change, negative = inhibition in test [2] is -19.8%.
Turning to `CNC(=O)c1c(I)c(C(=O)NCC(=O)Nc2c(I)c(C(=O)O)c(I)c(C(=O)NCCO)c2I)c(I)c(N(C)C(C)=O)c1I`, the outcome in test [1] was inactive. In test [3], the Potency entry was “inactive”. The activity change, negative = inhibition in test [2] was -16%.
Take `CC(=O)Oc1cc(C(F)(F)F)ccc1C(=O)O`: the Potency entry in test [3] is “inactive”. The activity change, negative = inhibition in [2] was 27.2%.
As for `[O-][N+](=Nc1ccccc1)c1ccccc1`, the Potency in test [5], in test [6], in test [7], in test [8], in [9] and in test [10] was above 92 µM in each case.
In the case of `Cc1cc(C)c(NC(=O)C[C@H](CC(=O)O)c2cccc3ccccc23)c(C(=O)N2CCC3(CCCC3)CC2)c1`, in test [1], the compound was classed as inactive. In addition, the Potency result in test [3] is “inactive”. The activity change, negative = inhibition in [2] was -7.66% [at 38 µM].
Regarding `O=P(O)(O)O`, the Potency in test [5], in test [6], in test [7], in [8], in [9] and in test [10] was above 92 µM throughout.
Consider `CCc1cn([C@H]2C[C@H](O)[C@@H](CO)O2)c(=O)[nH]c1=O`, for which, in test [1], the result was inactive. In test [2], the activity change, negative = inhibition was 23.4%.
The matching figures for `CC(=O)Oc1cccc2c1C(=O)c1c(OC(C)=O)cc(C(=O)O)cc1C2=O`: “inactive” and -21.4%.
Turning to `CCCCC(=O)O[C@H]1CC[C@H]2[C@@H]3CCc4cc(O)ccc4[C@H]3CC[C@]12C`, in [1], the call was inactive.
Take `O=C1NCCN1c1ncc([N+](=O)[O-])s1`: the compound was classed as inactive in test [1]. In addition, the activity change, negative = inhibition in test [2] was -7.97%.
In the same order, the values of `CN(CCO)CC(O)Cn1cnc2c1c(=O)n(C)c(=O)n2C` (centres undefined) (tested in a mixture with another compound) are “inactive” and -24.9%.
With `Cn1cc(NC(=O)c2cc(NC(=O)c3cc(NC=O)cn3C)cn2C)cc1C(=O)NCCC(=N)N`, the result in test [1] was inactive.
With `C[C@]12CC[C@@H]3c4ccc(OC(=O)c5ccccc5)cc4CC[C@H]3[C@@H]1CC[C@@H]2O`, in test [1], the compound was called inactive.
For the compound `O=C(O)c1ccc(OCCn2ccnc2)cc1`, in test [1], the compound was called inactive. Further, the activity change, negative = inhibition in test [2] is -10.7%.
As for `CN1C(=O)OC(C)(C)C1=O`, the outcome in [1] was inactive. Further, in test [3], the Potency entry is “inactive”. Further, the activity change, negative = inhibition in test [2] is -1.31%.
`CN1CCc2c(c3ccccc3n2Cc2ccccc2)C1`: in test [1], the result was inactive. Further, the Potency in test [3] was 5.01 µM (active).
`OCc1ccccc1`: the Potency in [5], in test [6], in test [7], in [8], in test [9] and in test [10] was above 92 µM throughout.
As to `CC(C)O`, the Potency in [5], in [6], in test [7], in test [8], in [9] and in test [10] was above 92 µM in each case.
`CCCCC`: the Potency in [5], in test [6], in test [7], in [8], in [9] and in test [10] was above 92 µM each time.
As for `CC/C=C\C/C=C\C/C=C\CCCCCCCC(=O)O`, the Potency in test [5], in test [7], in [8], in test [9] and in test [10] was above 92 µM each time.
